Hits are enriched below; roughly 14% of the tested compounds scored in any of these assays.
MARV entry inh: qHTS for inhibitors of binding or entry into cells for Marburg Virus | Marburg virus pseudotyped entry inhibition, cell reporter | Potency, µM (highest dose often 37.8 µM), most hits filed as inhibitors | hit rate 1.8% among 300,000; calls by dose curve; tested in HEK293 cells
Pf growth 96h: Primary qHTS for delayed death inhibitors of the malarial parasite plastid, 96 hour incubation; Potency, µM (series often up to 28.7 µM), actives largely listed as inhibitors; hit rate 6.9% among 320,000; P. falciparum luciferase reporter growth, 96 h
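Compounds incubated with erythrocytes infected by luciferase-expressing P. falciparum (2% hematocrit, 0.05% parasitemia final) for 96 hours, 37 C in 5% CO2. Growth inhibition scored as decreased luciferase luminescence.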
HCMV antiviral: qHTS Assay for inhibitors of the human cytomegalovirus (HCMV); HFF cells, HCMV-luciferase reporter, 72 h; stronger effect = lower value; activity change, negative = inhibition, % at 57.5 µM; hit rate 4.5% among 410,000; AID 1259415, 2018; in the data active = activity change below about -60%; inconclusive = no clear call, values can overlap the other calls; inactive = above about -39%
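Compounds were evaluated in HFFs infected with an HCMV luciferase reporter virus (MOI 1 PFU/cell). Luciferase in lysates collected 72 h post infection served as the replication measure.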
Pf growth 48h: Primary qHTS for delayed death inhibitors of the malarial parasite plastid, 48 hour incubation; P. falciparum luciferase growth in erythrocytes, 48 h; Potency, µM (titrated, usually from 28.7 µM), most hits filed as inhibitors; hit rate 5.9% among 310,000; AID 504832, 2011
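Parasite viability was followed by luminescence of a genomically integrated firefly luciferase. Cultures held 0.1% parasitemia at 2% hematocrit (final), incubated under 5% CO2 at 37 C.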
HCV inhibitor: qHTS Assay for Inhibitors of Hepatitis C Virus (HCV); Potency, µM (doses to about 41.8 µM), hits mostly inhibitors; AID 651820, 2012; Huh7.5.1 HCVcc-Cre infection, luciferase reporter, 44 h; hit rate 3.4% among 340,000
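Compounds are dispensed onto cells plated 4 h earlier at 1,000 per well, with HCVcc-Cre virus (about 0.5 moi) added next. Following 44 h of culture, luminescent signal is measured for 15 sec after 15 min with substrate at room temperature.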
Lassa entry inh: qHTS for Inhibitors of binding or entry into cells for Lassa Virus. hit rate 1.2% among 300,000. Potency, µM (doses to about 37.9 µM), usual class: inhibitors. AID 540256, 2011. Lassa virus pseudotype entry inhibition, cell reporter; calls by dose curve; tested in HEK293 cells; note: nearly all actives have a fitted effect of over 50% in size
A number is an active result; ! = not active in a repeat; [ ] = dose if it differs, or a comment. Unless noted, calls come from the whole dose curve; as a rule, active = well fitted inhibition curve with a large enough effect; inconclusive = small, poorly fitted or top-dose-only effect, or another doubt; inactive = no such curve, though single readings can be large or run the other way.

How did CCNS(=O)(=O)c1ccc(S(=O)(=O)N(Cc2ccccn2)C2CCCCC2)cc1 do in these assays?
MARV entry inh: inactive; Pf growth 96h: inactive; HCMV antiviral: inactive; Pf growth 48h: inconclusive; HCV inhibitor: inactive; Lassa entry inh: inactive

What do the screens show for `CC(=O)c1ccc(S(=O)(=O)Nc2cccc(-c3ccc(N4CCCCCC4)nn3)c2)cc1`?
HCMV antiviral: inactive; Lassa entry inh: inactive

What do the screens show for `C1COC(NC(C2CC2)C2CC2)=N1`?
MARV entry inh: 11.2µM!; Pf growth 96h: inconclusive; HCMV antiviral: inactive; Pf growth 48h: inconclusive; HCV inhibitor: inactive[8.37 µM]; Lassa entry inh: inactive

What do the screens show for `O=S(=O)(c1ccc(SCCOc2ccccc2Cl)nc1)N1CCCC1`?
Pf growth 96h: inconclusive; HCMV antiviral: inactive; Pf growth 48h: inactive; HCV inhibitor: 13µM

What do the screens show for `COc1ccc([C@@H]2[C@@H]3C(=O)N(C(C)(C)C)C(=O)[C@@H]3[C@]3(Cc4ccccc4)C(=O)N(c4ccc(OC)cc4)C(=O)N23)cc1`?
Pf growth 96h: inconclusive; HCMV antiviral: inactive; Pf growth 48h: inconclusive; HCV inhibitor: inactive

Results for CC(C)n1c(=O)c(C=Nc2ccc(S(N)(=O)=O)cc2)c(O)n(Cc2ccco2)c1=O ?
MARV entry inh: inactive; Pf growth 96h: inactive; HCMV antiviral: inactive; Pf growth 48h: inactive; HCV inhibitor: inactive; Lassa entry inh: inactive

Results for CC(N)c1csc(Nc2ccc(S(C)(=O)=O)cc2)n1 (stereo not drawn) ?
HCMV antiviral: inactive

How did O=[N+]([O-])c1ccc(C(c2sc3nc(-c4ccco4)nn3c2O)N2CCN(Cc3ccccc3)CC2)cc1 (stereo not drawn) do in these assays?
HCMV antiviral: inactive; Lassa entry inh: inactive

How did Cc1ccc(NC(=O)c2ccc(C)cc2)cc1 do in these assays?
Pf growth 96h: inactive; HCMV antiviral: inactive; Pf growth 48h: inactive; HCV inhibitor: inactive

Results for CCCCC[C@H](O)/C=C/[C@H]1[C@H](O)CC(=O)[C@@H]1C/C=C\CCCC(=O)O ?
Pf growth 96h: inactive; Pf growth 48h: inactive

How did O=C(CSc1nnc(CNC(=O)c2cccs2)o1)Nc1ccc(Cl)cc1 do in these assays?
MARV entry inh: inactive; Pf growth 96h: 10.4µM; HCMV antiviral: inactive; Pf growth 48h: inactive; HCV inhibitor: inactive; Lassa entry inh: inactive

Results for CCOC(=O)CSc1nc(-c2ccc(Cl)cc2)cc(C(F)(F)F)c1C#N ?
MARV entry inh: inactive; HCMV antiviral: inactive; Lassa entry inh: inactive

Results for COCCCN1C(=O)C(CC(=O)NCCCN(C)C)CC(C(=O)N2CCCCCC2)=C1C (stereo not drawn) ?
HCMV antiviral: inactive

What do the screens show for `Cc1c(C2Nc3ccccc3NC3=C2C(=O)CC(C)(C)C3)cnn1C` (stereo not drawn)?
MARV entry inh: inactive; Pf growth 96h: 5.9µM; HCMV antiviral: inactive; Pf growth 48h: inconclusive; HCV inhibitor: inactive; Lassa entry inh: inactive

How did N#CCCN(Cc1ccccc1)C(C(=O)NC1CCCCC1)c1ccnc2ccccc12 (stereo not drawn) do in these assays?
HCMV antiviral: inactive

How did Cc1[nH]c2ccccc2c1C(=O)CSc1nc2ncc(Cl)cc2[nH]1 do in these assays?
MARV entry inh: inactive; Pf growth 96h: inactive; HCMV antiviral: -62; Pf growth 48h: inactive; HCV inhibitor: inactive; Lassa entry inh: inconclusive

How did CCOC(=O)c1c(C)nc2sc3c(c2c1-c1ccc(OC)cc1)NC(c1ccccc1)NC3=O (stereo not drawn) do in these assays?
MARV entry inh: inactive; Pf growth 96h: 4.15µM; HCMV antiviral: inactive; Pf growth 48h: 13.1µM; HCV inhibitor: inconclusive; Lassa entry inh: inactive

What do the screens show for `CN1CCc2c(sc3c2C(=O)NC(c2ccccn2)N3)C1` (stereo not drawn)?
MARV entry inh: inactive; Pf growth 96h: inactive; HCMV antiviral: inactive; Pf growth 48h: inactive; HCV inhibitor: inactive; Lassa entry inh: inactive

Results for CCCC[C@@H]1CC2=C(C(=O)OC(C)(C)O2)[C@H](c2ccc(C(C)C)cc2)O1 ?
HCMV antiviral: inactive

Results for CN1CN(c2ccccc2)C2(CCN(CCCSc3ccccc3NC(=O)/C=C/c3ccccc3)CC2)C1=O ?
MARV entry inh: inconclusive; HCMV antiviral: -66; HCV inhibitor: 35µM; Lassa entry inh: inconclusive

Results for CCOc1ccccc1-n1c(N)c(C(=O)OC)c2nc3ccccc3nc21 ?
MARV entry inh: inactive; HCMV antiviral: inactive; Lassa entry inh: inactive

What do the screens show for `COc1ccccc1NC(=S)N(Cc1ccco1)Cc1cc2ccc(C)c(C)c2[nH]c1=O`?
MARV entry inh: 11.2µM; Pf growth 96h: inactive; HCMV antiviral: inconclusive; Pf growth 48h: 11.7µM; HCV inhibitor: inconclusive; Lassa entry inh: inconclusive

Results for Cc1cc(NC(=O)C2CCC2)n(-c2ccccn2)n1 ?
MARV entry inh: inactive; Pf growth 96h: inactive; HCMV antiviral: inactive; Pf growth 48h: inactive; HCV inhibitor: 10µM; Lassa entry inh: inactive

How did COc1ccccc1NC(=O)C1CCC(CNS(=O)(=O)c2ccc3c(c2)CC(C)N3C(C)=O)CC1 (stereo not drawn) do in these assays?
HCMV antiviral: inactive; Lassa entry inh: inconclusive

Results for Cc1nn2c(NCCCN3CCOCC3)c3c(nc2c1-c1ccccc1)CCC3 ?
MARV entry inh: inconclusive; Pf growth 96h: inactive; HCMV antiviral: inactive; Pf growth 48h: inconclusive; HCV inhibitor: inconclusive; Lassa entry inh: inactive

What do the screens show for `COc1cc(C2CC(=O)c3c([nH]c(C(=O)OC4CCCC4)c3C)C2)cc(OC)c1OC` (stereo not drawn)?
MARV entry inh: inconclusive; HCMV antiviral: -97.9; Lassa entry inh: inconclusive

How did O=C(NCc1ccccc1)C1=C[C@@H](c2ccc(Br)cc2)C[C@@H](OCc2ccc(CO)cc2)O1 do in these assays?
Pf growth 96h: inactive; HCMV antiviral: inactive; Pf growth 48h: inconclusive; HCV inhibitor: inconclusive

How did CCc1ccc(NC(=O)c2cc(S(=O)(=O)N3CCCCCC3)ccc2F)cc1 do in these assays?
HCMV antiviral: inactive; Lassa entry inh: inactive

What do the screens show for `COC(=O)CSc1nnc(-c2cnccn2)n1C`?
MARV entry inh: inconclusive; HCMV antiviral: inactive; Pf growth 48h: inactive; HCV inhibitor: inactive; Lassa entry inh: inactive

Results for CC(C)c1cc(Cn2c3ccccc3c(=O)n2C(C)C)on1 ?
HCMV antiviral: inactive

Results for CCCNC(=O)c1ccc(Cn2cc(-c3ccc(C)cc3)ncc2=O)cc1 ?
HCMV antiviral: inactive

How did CN(C)CCNCc1ccc(OC2CCCC2)cc1 do in these assays?
MARV entry inh: inconclusive; Pf growth 96h: 9.3µM; HCMV antiviral: inactive; Lassa entry inh: inactive

What do the screens show for `CCOc1ccc(/C=N/NC(=S)Nc2c(C)cccc2C)cc1`?
MARV entry inh: inconclusive; Pf growth 96h: 2.6µM; HCMV antiviral: inconclusive; HCV inhibitor: inconclusive; Lassa entry inh: inactive

What do the screens show for `Cc1ccc(S(=O)(=O)N(CC(=O)N2CCOCC2)c2ccc(C(C)C)cc2)cc1`?
MARV entry inh: inactive; Pf growth 96h: 10µM; HCMV antiviral: inactive; Pf growth 48h: inactive; HCV inhibitor: inactive; Lassa entry inh: inconclusive
